According to PubChem BioAssay (NCATS):
Records with an inconclusive call do not appear. The source made the active and inactive calls. Calls come from the whole dose curve; as a rule, active = well fitted activation curve with a large enough effect; inconclusive = small, poorly fitted or top-dose-only effect; inactive = no such curve, though single readings can be large or run the other way.

Target: Rap guanine nucleotide exchange factor 4 (Homo sapiens) (UniProt Q8WZA2)
Assay: Confirmatory qHTS for agonist of cAMP-regulated guanine nucleotide exchange factor 4 (EPAC2) (AID 1645884);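 note: nucleotide exchange releases bodipy-GDP from Rap1 and this lowers its fluorescence; nearly all actives have a fitted effect of over 65% in size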
Conditions: EPAC2 GEF activity, Rap1B-BODIPY-GDP fluorescence; series mostly up to 154 µM
% is set by controls: 0 for no effect and ±100 for the full control effect.

Rap guanine nucleotide exchange factor 4 (Homo sapiens), sequence (Q8WZA2 whole entry, looked up): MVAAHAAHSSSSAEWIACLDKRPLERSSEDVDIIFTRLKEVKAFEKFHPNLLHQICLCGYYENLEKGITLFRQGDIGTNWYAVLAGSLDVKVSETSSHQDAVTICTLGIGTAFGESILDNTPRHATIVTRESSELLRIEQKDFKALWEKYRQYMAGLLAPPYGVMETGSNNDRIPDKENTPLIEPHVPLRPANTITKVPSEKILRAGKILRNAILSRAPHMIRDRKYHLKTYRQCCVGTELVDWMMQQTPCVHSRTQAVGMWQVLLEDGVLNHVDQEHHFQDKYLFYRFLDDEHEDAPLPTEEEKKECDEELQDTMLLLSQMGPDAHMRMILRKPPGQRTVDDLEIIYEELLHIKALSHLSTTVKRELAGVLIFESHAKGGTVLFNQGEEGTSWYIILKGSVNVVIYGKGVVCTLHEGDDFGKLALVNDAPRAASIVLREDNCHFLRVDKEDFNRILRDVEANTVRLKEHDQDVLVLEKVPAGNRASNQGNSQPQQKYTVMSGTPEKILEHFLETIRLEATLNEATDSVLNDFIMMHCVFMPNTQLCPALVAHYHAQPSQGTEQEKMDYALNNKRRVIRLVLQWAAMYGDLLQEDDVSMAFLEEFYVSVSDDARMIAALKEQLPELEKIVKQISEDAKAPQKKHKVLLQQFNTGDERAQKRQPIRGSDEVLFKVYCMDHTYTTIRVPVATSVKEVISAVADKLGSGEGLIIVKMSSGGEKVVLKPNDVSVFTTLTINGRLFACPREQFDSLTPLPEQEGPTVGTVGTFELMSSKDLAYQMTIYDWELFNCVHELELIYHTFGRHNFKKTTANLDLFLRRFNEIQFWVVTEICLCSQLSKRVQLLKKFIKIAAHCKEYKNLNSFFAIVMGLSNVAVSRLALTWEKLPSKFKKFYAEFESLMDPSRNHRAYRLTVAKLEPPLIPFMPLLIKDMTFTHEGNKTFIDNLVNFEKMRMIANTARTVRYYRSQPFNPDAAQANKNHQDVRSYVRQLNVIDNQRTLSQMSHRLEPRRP

Potency, inactive:
CCc1ccc2occ(CC(=O)Nc3ccc(C)c(C)c3)c2c1
O=C(Nc1cc(Cl)cc(Cl)c1)c1ccc(F)c(S(=O)(=O)NC2CCCC2)c1
COc1cc(S(=O)(=O)NC2CCCCC2C)ccc1Cl (configuration not stated)
NC(=O)c1c(NC(=O)CSc2nnc(-c3ccco3)n2N)sc2c1CCCC2
O=C(O)c1ccc(N2C(=O)CC(SC(=NCc3ccc4c(c3)OCO4)Nc3ccc(F)cc3)C2=O)cc1 (configuration not stated)
NC(=O)[C@H]1CC2(CC(c3cccc(NC(=O)[C@H]4CCC(=O)N4)c3)=NO2)CN1C(=O)c1ccccc1 (some centres not stated)
O=c1c2ccccc2nc(N/N=C/c2c(O)ccc3ccccc23)n1O
O=C(N/N=C/c1ccc(Sc2ccccn2)o1)c1cc2ccccc2cc1O

activation, inactive:
O=C(/C=C/c1ccco1)Nc1cccc2cccnc12 3.39% [at 17.1 µM, percent relative to cAMP agonist control]
CC1=NN(c2ccc(C)c(C)c2)C(=O)C1C(c1cccc(O)c1)C1C(=O)N(c2ccc(C)c(C)c2)N=C1C (configuration not stated) 7.48% [at 17.1 µM, percent relative to cAMP agonist control]
Cn1c(=O)c(C(=O)NNC(=O)c2ccccc2Br)c(O)c2ccccc21 2.84% [at 17.1 µM, percent relative to cAMP agonist control]
CCCC1=C(C(=O)OCC)C(c2ccco2)C(C#N)=C(N)O1 (configuration not stated) 2.29% [at 17.1 µM, percent relative to cAMP agonist control]
